# Laboratory results from PubChem BioAssay (NCI).
# Values joined by “and” are separate entries in the source; they are usually repeats but may differ in a detail not shown here. Equal values may be shown once. About 83,000 compounds went through this panel and 20% of them were active in at least one assay; those are over-represented in the sample as a whole.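 The endpoint reported here, percent growth, reads 100 for growth as untreated, 0 for no net growth and -100 for all cells dead.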 Values without a mark were called inactive. Active and inactive are the calls of the source. Rule for the calls: active = growth percent below 10; inactive = the rest.
# Test system: MDA-MB-468 breast
# Assay: NCI-60 one-dose screen, 48 h (100 = growth as untreated, 0 = no growth, -100 = all killed)
# Settings: 10 µM unless noted
row,Structure (SMILES),growth
1,O=C1CCC(N2C(=O)c3cccc(NCCCC4CCN(CCNC(=O)c5cc6c(o5)C(=O)c5ccccc5C6=O)CC4)c3C2=O)C(=O)N1 (centres undefined),-73.9% (active)
2,C#CCOc1ccc2ncnc(Nc3cccc(CNC(=O)C=C)c3)c2c1,89.2% [8.25 µM]
3,CCSC(SCC)c1ccc(Cl)cc1,118%
4,CCCCn1sc(=O)n(Cc2ccc(CNC(=O)OCc3ccc4c(Cl)cc(Cl)c(O)c4n3)cc2)c1=O,72.4%
5,N#Cc1cccc(CN2CCC3=C(C2)C(=O)N(Cc2ccc(Cl)cc2)C2=NCCN23)c1,-14.9% (active)
6,CN(C)c1ccc(/C=c2\sc3nc4ccccc4n3c2=O)cc1,78.4%
7,O=C(c1ccc(F)c(Cl)c1)N1c2ccccc2Sc2ccccc21,63.1%
8,CCOC(=O)Nc1ccc2c(c1)/C(=N\NC(N)=S)c1ccccc1-2,55.3% and 75.3%
9,C=C1CCC2C(C)(CO)C(O)CCC2(C)C1C/C=C1/C(=O)OCC1O/C=C/c1ccccc1 (centres undefined),80.5%
10,COc1cc2c(cc1-c1c(C)noc1C)ncc1nc(C3CCCCC3)n(C3CCC(OC(F)F)CC3)c12 (centres undefined),29.8%
11,CC(C)CCSc1nc(Nc2ccccc2)c(C#N)c(-c2ccccc2)n1,43.4%
12,COc1cc(-c2c3c(nc4c2c(C)nn4-c2ccccc2)-c2ccccc2C(=O)C3=O)cc(OC)c1OC,88.9%
13,O=CCCCC(O)C=O (centres undefined),98.9%
14,CC1(C)N=C(N)N=C(N)N1c1ccc(OCC(=O)Nc2ccccc2)c(Cl)c1,56.8%
15,COc1ccc(-c2nc(C#N)c(NCC(c3ccco3)N3CCCC3)o2)cc1 (centres undefined),49.2%
16,Cn1cc(-c2noc(C(=O)c3cn(C)c4ncc(Br)cc34)n2)c2ccccc21,111%
17,O=[N+]([O-])c1ccccc1Nc1ccc2ccccc2c1,80.4%
18,COc1ccc(Nc2cc(C)nc(NCc3ccccc3)n2)cc1,49.9%
19,COc1ccc(C(=O)Nc2ncc(Cc3ccc(F)cc3)s2)cc1,22.4%
20,O=C1OC(Oc2ccccc2)(c2ccccc2)c2ccccc21 (centres undefined),112%
21,c1ccc(CNc2ncnc3ccc(-c4cnc5[nH]ncc5c4)cc23)cc1,50.7%
22,OB(O)c1ccsc1-c1nc2ccc3[nH]ncc3c2c2c1CCCC2,8.64% (active)
23,NCCN1CCN(c2nc(-c3ccccc3)nc3nc(-c4ccccc4)oc23)CC1,-33.6% (active)
24,COc1ccc(Nc2nn3c(-c4ccccc4)cc(-c4ccccc4)nc3c2C(N)=O)c(OC)c1,43.5%
25,Cc1cc2nc3c4cc(Cl)ccc4n(CC(=O)NCCN(C)C)c3nc2cc1C,60.6%
26,CCS(=O)(=O)Nc1cccc(Nc2c3cccc(C)c3nc3c(C)cccc23)c1OC,37.7%
27,COc1cc2nc(-c3ccc(C(F)(F)F)cc3)cc(OCCN3CCC(O)CC3)c2cc1OC,81.1%
28,CCc1ccc(-c2nnc(COc3ccc(-c4nc5ccc(C)cc5[nH]4)cc3OC)o2)cc1,63.1%
29,CC(=O)N1c2ccccc2NC2=C(C(=O)N(Cc3ccccc3)C2(C)C)C1c1ccco1 (centres undefined),-1.86% (active)
